Holding throughout (design): scale not given: direction of the effect not stated beside the values
Assay [1] deals with Protein translocase subunit SecA (Escherichia coli (strain K12)) (UniProt P10408). Briefly: Assay to Identify E. coli SecA ATPase Inhibitors. Format: functional. To be noted: 30 µM.
Assay [2] concerns the target T1, Ubiquitin-activating enzyme e1, putative (Leishmania donovani (strain BPK282A1)) (UniProt E9BSI1).
T1 sequence (whole entry): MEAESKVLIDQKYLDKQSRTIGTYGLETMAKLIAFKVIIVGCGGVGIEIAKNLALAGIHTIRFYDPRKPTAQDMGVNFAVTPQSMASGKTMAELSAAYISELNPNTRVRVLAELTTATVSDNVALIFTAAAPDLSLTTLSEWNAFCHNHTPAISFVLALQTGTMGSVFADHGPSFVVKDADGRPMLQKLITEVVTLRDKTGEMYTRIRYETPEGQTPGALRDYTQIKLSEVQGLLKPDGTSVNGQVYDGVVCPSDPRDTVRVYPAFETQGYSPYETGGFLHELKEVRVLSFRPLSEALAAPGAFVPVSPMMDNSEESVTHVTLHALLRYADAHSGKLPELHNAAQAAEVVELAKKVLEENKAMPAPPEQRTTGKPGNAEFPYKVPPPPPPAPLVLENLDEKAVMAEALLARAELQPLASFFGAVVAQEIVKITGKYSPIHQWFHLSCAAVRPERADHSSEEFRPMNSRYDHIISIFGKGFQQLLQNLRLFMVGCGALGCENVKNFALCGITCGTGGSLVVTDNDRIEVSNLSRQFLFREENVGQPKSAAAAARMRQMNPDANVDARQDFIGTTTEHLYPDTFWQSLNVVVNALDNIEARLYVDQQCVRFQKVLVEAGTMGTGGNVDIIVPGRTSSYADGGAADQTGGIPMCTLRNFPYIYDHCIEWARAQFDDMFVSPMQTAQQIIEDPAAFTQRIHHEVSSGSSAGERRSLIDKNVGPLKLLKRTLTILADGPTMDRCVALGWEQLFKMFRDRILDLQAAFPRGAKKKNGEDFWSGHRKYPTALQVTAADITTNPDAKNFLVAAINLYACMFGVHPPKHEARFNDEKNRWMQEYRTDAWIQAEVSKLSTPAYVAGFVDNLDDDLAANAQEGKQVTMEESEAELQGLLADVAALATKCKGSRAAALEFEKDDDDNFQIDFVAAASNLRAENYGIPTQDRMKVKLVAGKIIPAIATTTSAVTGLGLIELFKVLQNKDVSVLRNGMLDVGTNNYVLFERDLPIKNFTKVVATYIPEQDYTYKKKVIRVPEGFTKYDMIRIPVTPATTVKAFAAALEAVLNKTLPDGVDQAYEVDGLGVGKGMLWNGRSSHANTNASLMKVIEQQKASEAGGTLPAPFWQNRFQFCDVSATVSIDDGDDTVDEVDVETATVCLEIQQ
Briefly: Leishmania donovani Ubiquitin Activating Enzyme (LdE1). The assay is classed as functional. To be noted: 30 µM.

Assay [3] concerns the target AMP-activated protein kinase, AMPK (Homo sapiens) (UniProt P54646+O43741+P54619+Q9UGJ0+Q9Y478+Q13131+Q9UGI9). Briefly: AMP-dependent Kinase enzyme assay. An in vitro enzyme assay that detects ADP turnover that is directly proportional to AMPK activity. This uses naive AMPK that is activated during the assay with MK-8722. The assay is classed as functional. The following applies: 30 µM.

The target of assay [4] is Sialic acid-binding Ig-like lectin 9 (Homo sapiens) (UniProt Q9Y336). Briefly: Hs-Siglec9 ALPHAscreen SOP 20170721. To be noted: 10 µM.
Sequence of Sialic acid-binding Ig-like lectin 9 (Homo sapiens) (Q9Y336 whole entry): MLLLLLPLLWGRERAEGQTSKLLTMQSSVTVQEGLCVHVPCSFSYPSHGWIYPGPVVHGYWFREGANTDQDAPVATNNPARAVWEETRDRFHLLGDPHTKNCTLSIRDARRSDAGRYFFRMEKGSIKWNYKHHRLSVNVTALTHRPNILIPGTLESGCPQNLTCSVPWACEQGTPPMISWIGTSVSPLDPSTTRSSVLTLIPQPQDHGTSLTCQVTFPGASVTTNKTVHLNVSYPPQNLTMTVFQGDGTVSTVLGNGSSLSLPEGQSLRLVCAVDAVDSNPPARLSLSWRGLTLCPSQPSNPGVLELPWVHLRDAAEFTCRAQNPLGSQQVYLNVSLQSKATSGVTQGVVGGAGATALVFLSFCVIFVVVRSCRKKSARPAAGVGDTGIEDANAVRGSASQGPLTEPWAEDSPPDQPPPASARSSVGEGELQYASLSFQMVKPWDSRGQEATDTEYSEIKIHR
The next assay concerns Trypanosoma cruzi. Briefly: Trypanosoma cruzi phosphomannomutase and mannose-1-phosphate guanylyltransferase assay. To be noted: 10 µM. Format: functional.
Assay [5] concerns the target T2, Arginase-2, mitochondrial (Homo sapiens) (UniProt P78540).
T2 sequence (whole entry): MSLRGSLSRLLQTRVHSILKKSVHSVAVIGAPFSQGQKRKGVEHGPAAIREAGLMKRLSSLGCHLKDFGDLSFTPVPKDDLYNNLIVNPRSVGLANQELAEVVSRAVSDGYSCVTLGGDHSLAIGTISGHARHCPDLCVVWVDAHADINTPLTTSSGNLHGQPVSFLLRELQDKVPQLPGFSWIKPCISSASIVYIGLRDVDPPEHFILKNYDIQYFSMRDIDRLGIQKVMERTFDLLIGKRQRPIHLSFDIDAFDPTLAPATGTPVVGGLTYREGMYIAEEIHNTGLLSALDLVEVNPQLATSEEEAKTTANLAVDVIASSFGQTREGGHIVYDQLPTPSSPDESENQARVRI
Briefly: in vitro enzyme assay to detect the production of urea directly proportional to the activity of Arginase II. Also: in the data most compounds retested in dose-response had high values. Format: functional. To be noted: 33.3 µM.

Assay [6] has as its target T3, Proteasome subunit beta (Trypanosoma cruzi) (UniProt O96673).
T3 sequence (whole entry): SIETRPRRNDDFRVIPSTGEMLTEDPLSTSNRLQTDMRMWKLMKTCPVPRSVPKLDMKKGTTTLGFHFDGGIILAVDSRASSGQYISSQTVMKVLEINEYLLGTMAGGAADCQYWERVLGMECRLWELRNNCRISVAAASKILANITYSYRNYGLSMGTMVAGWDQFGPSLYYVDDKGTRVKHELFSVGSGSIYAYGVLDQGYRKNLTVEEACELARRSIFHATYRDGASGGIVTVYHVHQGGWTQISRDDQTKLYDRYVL
Briefly: Trypanosoma cruzi proteasome chymotrypsin-like activity (TcProtChymo) assay. Also: in the data most compounds retested in dose-response had high values. Format: functional. The following applies: 9.37 µM.

The next assay is filed under the species Homo sapiens. Briefly: To identify inhibition of the IFN signalling (Jak-Stat) pathway via expression of an eGFP reporter gene under the control of an IFN-stimulated response element (ISRE) containing MxA promoter. The assay is classed as functional. The following applies: 30 µM.
In assay [7] the target is T4, Tyrosyl-tRNA synthetase, putative (Trypanosoma cruzi (strain CL Brener)) (UniProt Q4DSP6).
T4 sequence (whole entry): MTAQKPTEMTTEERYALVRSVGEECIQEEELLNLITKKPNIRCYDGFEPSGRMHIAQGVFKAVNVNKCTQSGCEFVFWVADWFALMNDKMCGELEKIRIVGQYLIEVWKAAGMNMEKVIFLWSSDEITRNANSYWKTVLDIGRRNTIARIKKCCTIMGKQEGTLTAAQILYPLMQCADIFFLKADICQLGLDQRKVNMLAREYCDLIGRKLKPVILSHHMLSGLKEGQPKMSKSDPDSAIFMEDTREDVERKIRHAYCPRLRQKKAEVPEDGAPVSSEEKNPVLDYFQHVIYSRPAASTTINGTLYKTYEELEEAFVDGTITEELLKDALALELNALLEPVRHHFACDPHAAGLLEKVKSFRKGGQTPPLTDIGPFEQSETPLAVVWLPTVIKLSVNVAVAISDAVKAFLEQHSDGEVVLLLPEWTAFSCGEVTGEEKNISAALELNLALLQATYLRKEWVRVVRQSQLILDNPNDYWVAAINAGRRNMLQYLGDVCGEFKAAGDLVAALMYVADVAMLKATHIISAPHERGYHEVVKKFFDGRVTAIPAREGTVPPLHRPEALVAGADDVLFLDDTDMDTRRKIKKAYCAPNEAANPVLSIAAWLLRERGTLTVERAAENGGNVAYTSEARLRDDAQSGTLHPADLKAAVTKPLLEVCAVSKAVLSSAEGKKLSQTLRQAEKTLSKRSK
In words: Trypanosoma cruzi tyrosyl tRNA synthetase (TcYRS) _High Tyrosine SOP. Also: in the data most compounds retested in dose-response had high values. Format: functional. To be noted: 30 µM.

For assay [8], the target named is T4, Tyrosyl-tRNA synthetase, putative (Trypanosoma cruzi (strain CL Brener)). Briefly: Trypanosoma cruzi tyrosyl tRNA synthetase (TcYRS) SOP. Format: functional. The following applies: 30 µM.
The target in assay [9] is Chromo domain-containing protein 1 (Saccharomyces cerevisiae (strain ATCC 204508 / S288c) (Baker's yeast)) (UniProt P32657). In words: ScCHD-1 Enzyme Inhibition Assay. Also: in the data most compounds retested in dose-response had high values. Format: functional. To be noted: 30 µM.
Sequence of Chromo domain-containing protein 1 (Saccharomyces cerevisiae (strain ATCC 204508 / S288c) (Baker's yeast)) (P32657 whole entry, the tested form may be a part): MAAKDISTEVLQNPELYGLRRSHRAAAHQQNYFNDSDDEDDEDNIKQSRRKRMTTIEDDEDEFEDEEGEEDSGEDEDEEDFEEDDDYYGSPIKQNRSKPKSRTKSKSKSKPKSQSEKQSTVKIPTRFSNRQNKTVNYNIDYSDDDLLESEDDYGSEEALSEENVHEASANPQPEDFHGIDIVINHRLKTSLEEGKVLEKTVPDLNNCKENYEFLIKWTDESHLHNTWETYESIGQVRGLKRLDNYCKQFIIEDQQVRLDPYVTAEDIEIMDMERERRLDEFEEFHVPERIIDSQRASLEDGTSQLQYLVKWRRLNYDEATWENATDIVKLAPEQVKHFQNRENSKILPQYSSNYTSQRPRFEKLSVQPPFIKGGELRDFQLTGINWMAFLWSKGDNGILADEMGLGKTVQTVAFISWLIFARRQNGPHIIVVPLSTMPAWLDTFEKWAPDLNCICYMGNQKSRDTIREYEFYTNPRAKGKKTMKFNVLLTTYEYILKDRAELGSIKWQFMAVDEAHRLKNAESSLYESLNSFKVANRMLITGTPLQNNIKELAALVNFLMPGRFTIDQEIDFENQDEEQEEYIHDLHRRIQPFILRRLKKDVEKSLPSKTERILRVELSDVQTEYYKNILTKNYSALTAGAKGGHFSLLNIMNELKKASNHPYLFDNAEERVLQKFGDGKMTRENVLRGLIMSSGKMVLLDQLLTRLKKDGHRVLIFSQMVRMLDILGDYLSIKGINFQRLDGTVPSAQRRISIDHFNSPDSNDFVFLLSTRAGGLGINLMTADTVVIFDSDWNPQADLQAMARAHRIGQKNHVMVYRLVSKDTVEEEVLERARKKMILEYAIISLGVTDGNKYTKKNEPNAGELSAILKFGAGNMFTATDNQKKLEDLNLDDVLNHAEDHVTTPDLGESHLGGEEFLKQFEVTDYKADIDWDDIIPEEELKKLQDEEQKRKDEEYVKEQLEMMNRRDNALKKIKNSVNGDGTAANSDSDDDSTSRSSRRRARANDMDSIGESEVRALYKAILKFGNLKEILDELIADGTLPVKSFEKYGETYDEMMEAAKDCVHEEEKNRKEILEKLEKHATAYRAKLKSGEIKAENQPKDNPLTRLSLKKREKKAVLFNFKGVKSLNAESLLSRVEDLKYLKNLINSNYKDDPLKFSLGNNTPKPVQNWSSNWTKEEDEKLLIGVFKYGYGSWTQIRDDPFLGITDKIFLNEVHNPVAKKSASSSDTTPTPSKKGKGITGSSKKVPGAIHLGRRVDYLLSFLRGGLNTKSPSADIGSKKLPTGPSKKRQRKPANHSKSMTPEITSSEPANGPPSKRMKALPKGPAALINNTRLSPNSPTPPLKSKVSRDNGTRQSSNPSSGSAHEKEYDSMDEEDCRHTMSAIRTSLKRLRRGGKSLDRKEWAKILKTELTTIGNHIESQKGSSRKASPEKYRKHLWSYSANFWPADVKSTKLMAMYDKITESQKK

The structures appear in SMILES notation. For some assays here: Measured potencies and affinities stand elsewhere.

Sequence of Protein translocase subunit SecA (Escherichia coli (strain K12)) (P10408 whole entry): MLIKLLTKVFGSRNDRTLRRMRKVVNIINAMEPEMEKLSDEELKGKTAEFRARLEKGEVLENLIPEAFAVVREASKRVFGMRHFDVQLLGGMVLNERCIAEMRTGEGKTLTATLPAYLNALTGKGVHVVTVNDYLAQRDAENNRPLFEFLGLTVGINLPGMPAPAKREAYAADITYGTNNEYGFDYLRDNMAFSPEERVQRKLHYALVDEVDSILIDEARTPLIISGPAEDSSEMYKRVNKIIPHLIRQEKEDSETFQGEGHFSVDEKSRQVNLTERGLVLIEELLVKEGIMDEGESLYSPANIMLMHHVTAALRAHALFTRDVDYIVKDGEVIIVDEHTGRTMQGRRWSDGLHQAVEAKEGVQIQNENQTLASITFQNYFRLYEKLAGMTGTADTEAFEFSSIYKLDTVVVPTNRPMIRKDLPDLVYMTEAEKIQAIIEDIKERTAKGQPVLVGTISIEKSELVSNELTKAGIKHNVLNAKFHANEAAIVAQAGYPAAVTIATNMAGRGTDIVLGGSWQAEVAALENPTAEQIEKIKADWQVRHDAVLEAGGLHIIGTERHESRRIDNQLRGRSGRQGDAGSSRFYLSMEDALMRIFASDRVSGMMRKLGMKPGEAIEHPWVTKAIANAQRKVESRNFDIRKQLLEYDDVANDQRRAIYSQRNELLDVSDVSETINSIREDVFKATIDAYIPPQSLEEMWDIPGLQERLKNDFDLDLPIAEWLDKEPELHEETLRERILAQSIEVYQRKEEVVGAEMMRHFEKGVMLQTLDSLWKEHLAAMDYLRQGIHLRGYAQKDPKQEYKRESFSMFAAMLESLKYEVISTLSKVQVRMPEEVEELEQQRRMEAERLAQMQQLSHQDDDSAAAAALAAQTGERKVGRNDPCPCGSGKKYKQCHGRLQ

With `c1nc2c(c(C3CC3)n1)CCN(CC1CCOC1)CC2` (stereo not given), the Percent Effect in assay [1] is -4.07%; in assay [2] it was 8.11%; in assay [3] it was 3.6%; in assay [4], -7.53%; with Trypanosoma cruzi it was 8.31%; in assay [5], 3.5%. For the same molecule, the Percent Effect in [6] is 20.7%; in the assay filed under Homo sapiens, 7.05%; in assay [7], 5.41%; in assay [8], 15.4%; in assay [9], -0.123%.

Take `O=C(NCCNc1ncccn1)N(Cc1ccc(F)cc1F)C1CC1`: the Percent Effect in assay [1] was -3.52%; in assay [2], 10.1%; in assay [3] it was -4.4%; in [4] it was 16.9%; in the assay on Trypanosoma cruzi, -2.36%; in assay [5], 1.52%. Also, the Percent Effect in assay [6] was -3.03%; in the assay listed under Homo sapiens it was 8.99%; in assay [7], 2.46%; in assay [8] it was 8.86%; in assay [9], -3.1%.

In the case of `Cc1cc(C)n(C2CCCN(C(=O)c3ccc(F)cc3F)C2)n1` (stereo not given), the Percent Effect was -11.1% in [1]; -5.41% in assay [2]; -1.04% in assay [3]; 0.0778% in assay [4]; -3.91% in the assay on Trypanosoma cruzi; -3.75% in [5]. The Percent Effect in assay [6] is 7.02%; in the assay filed under Homo sapiens it was -1.41%; in assay [7], 5.94%; in assay [8] it was 6.1%; in assay [9], 2.92%.

In the case of `O=C(c1cscn1)N1CCC2(CCN(Cc3nccs3)C2)CC1`, the Percent Effect in [1] was -1.95%; in assay [2], 2.7%; in assay [3] it was 2.22%; in [4], 3.97%; in the assay with Trypanosoma cruzi, 0.293%; in [5] it was -6.05%. Besides, the Percent Effect in assay [6] is 16.4%; in the assay listed under Homo sapiens it was -17.2%; in [7], 1.08%; in assay [8] it was 5.13%; in assay [9], 5.03%.

On to `CC(CNC(=O)N1CCN(CC(F)F)CC1)Cc1cccs1` (stereo not given), for which the Percent Effect in assay [1] is -7.32%; in assay [2], 2.7%; in assay [3], 3.08%; in [4] it was 1.71%; with Trypanosoma cruzi it was -1.17%; in assay [5] it was 2.08%. Further, the Percent Effect was 6.34% in assay [6]; -5.03% in the assay filed under Homo sapiens; 8.91% in assay [7]; 1.22% in assay [8]; -2.29% in [9].

With `COc1ccc(CC(=O)N2CCCCC2Cn2cccn2)cc1OC` (stereo not given), the Percent Effect was -5.85% in assay [1]; 7.89% in assay [2]; 1.89% in assay [3]; 0.458% in [4]; 0.682% with Trypanosoma cruzi; -11.8% in assay [5]. In addition, the Percent Effect was 6.81% in [6]; 5.15% in the assay filed under Homo sapiens; 0% in assay [7]; 10.4% in [8]; -1.27% in [9].

Regarding `N#CCCCS(=O)(=O)N1CCCC1CC(=O)c1cccs1` (stereo not given), the Percent Effect is -2.19% in assay [1]; 2.7% in assay [2]; -3.83% in [3]; 2.31% in assay [4]; -1.93% with Trypanosoma cruzi; -3.81% in [5]. Also, the Percent Effect is 3.1% in assay [6]; -1.42% in the assay filed under Homo sapiens; -0.529% in assay [7]; -4.88% in [8]; -0.34% in assay [9].

Consider `Cc1cc(CN2CCOC(CN(C)c3cccnn3)C2)no1` (stereo not given), for which the Percent Effect in [1] was -4.31%; in assay [2], 0%; in assay [3], 18.6%; in assay [4], -5.84%; in the assay with Trypanosoma cruzi, 3.23%; in assay [5], -0.21%. In addition, the Percent Effect in [6] was 6.39%; in the assay filed under Homo sapiens, 1.91%; in assay [7], 0.952%; in assay [8] it was 2.35%; in assay [9], -18.6%.

In the case of `CS(=O)(=O)c1ccccc1C(=O)NCC1Cc2ccccc2O1` (stereo not given), the Percent Effect is -1.96% in [1]; 11% in assay [2]; -2.95% in assay [3]; 0.634% in [4]; -4.31% in the assay with Trypanosoma cruzi; 0.455% in [5]. Also, the Percent Effect is 19% in assay [6]; 20.8% in the assay filed under Homo sapiens; 4.3% in [7]; 7.5% in assay [8]; -5.76% in assay [9].

For `CC(=O)NC1CCCN(C(=O)NCc2ccc(-c3ccn[nH]3)cc2)C1` (stereo not given), the Percent Effect in assay [1] is -4.57%; in assay [2], 21.1%; in assay [3], 2.99%; in assay [4], -2.61%; in the assay with Trypanosoma cruzi it was 3.83%; in assay [5] it was 0%. In addition, the Percent Effect in assay [6] is 12.4%; in the assay filed under Homo sapiens it was -12.3%; in assay [7], 8.37%; in [8], 23.5%; in [9], -8.05%.

These data come from ChEMBL document CHEMBL3988442, “University of Dundee, Small-Polar-MMV Screening Library” (2021).
